# Sampled rows, rich in hits. Any-hit rate of the full collection: about 19%.
# HT1080 IDH1KD tx = qHTS for induction of synthetic lethality in tumor cells producing 2HG: qHTS for the HT-1080-IDH1KD cell line | hit rate 2% among 360,000 | AID 686971, 2013 | Potency, µM (titrated, usually from 46.1 µM), inactives show top-dose activity, negative = toxicity, usual class: cytotoxic | HT-1080 IDH1 knockdown viability, ATP luminescence, 48 h;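 further: 0% = DMSO wells and -100% = cell-free medium wells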
#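 Assay cells: HT-1080 with IDH1 knockdown, 750 per well, RPMI/5% FBS. Exposure: 48 h at 37 °C following 2 h pre-incubation. Read: CellTiter-Glo luminescence; fitted concentration-response, curve class assigned.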
# TDP1 cell CPT = qHTS for Inhibitors of human tyrosyl-DNA phosphodiesterase 1 (TDP1): qHTS in cells in presence of CPT | chicken DT40 Tdp1-/-;hTDP1 cells + 20 nM CPT, ATP luminescence, 48 h | Potency, µM (highest dose often 46.2 µM), for the others: at the highest dose activity change, negative = growth inhibition, most hits filed as inhibitors | hit rate 12% among 420,000 | AID 686979, 2013; further: nearly all actives have a fitted effect of over 55% in size
#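 Chicken DT40 Tdp1-/- cells stably complemented with human TDP1 were seeded at 400 cells/well in medium containing 20 nM camptothecin, exposed to pin-transferred compounds, and grown at 37 °C for at least 48 hr. Viability was read as ATP luminescence.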
# KB-3-1 cytotox = qHTS assay for MDR1-selective chemotherapeutics: Primary screen using the parental adenocarcinoma cell KB-3-1 | hit rate 1.4% among 400,000 | KB-3-1 viability, CellTiter-Glo ATP luminescence, 72 h | AID 1347075, 2019 | Potency, µM (series often up to 46.1 µM), actives largely listed as cytotoxic; further: nearly all actives have a fitted effect of over 60% in size
#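 KB-3-1 parental drug-naive adenocarcinoma cells in DMEM/10% FBS, incubated 72 h at 37 C with pin-transferred compounds across a concentration series. Viability by CellTiter-Glo luminescence; concentration-response curves fitted after normalization.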
# DT40 TDP1 no CPT = qHTS for Inhibitors of human tyrosyl-DNA phosphodiesterase 1 (TDP1): qHTS in cells in absence of CPT. Potency, µM (titrated, usually from 46.2 µM), for inactives: at the top dose activity change, negative = growth inhibition, hits mostly inhibitors. hit rate 15% among 420,000. DT40 Tdp1-/- hTDP1 cells, no CPT, ATP luminescence, 48 h; further: nearly all actives have a fitted effect of over 55% in size
#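 Growth of hTDP1-complemented DT40 Tdp1-knockout cells is measured by ATP luminescence after at least 48 hr compound exposure at 37 °C, with DMSO substituting for the 20 nM CPT used in the parallel screen.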
# HT1080-NT tox = qHTS for induction of synthetic lethality in tumor cells producing 2HG: qHTS for the HT-1080-NT fibrosarcoma cell line; HT-1080-NT fibrosarcoma viability, CellTiter-Glo ATP luminescence, 48 h; Potency, µM (highest dose often 46.1 µM), for the others: at the top dose activity, negative = less viability, actives largely listed as cytotoxic; hit rate 1.6% among 360,000; AID 686970, 2013;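 further: NT is the 2HG producing partner of a matched IDH1 knockdown line; 0% = DMSO-treated cells and -100% = media-only wells without cells; nearly all actives have a fitted effect of over 55% in size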
#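 Toxicity toward the 2HG-producing NT line was scored as %Activity, normalised to DMSO and no-cell wells, from CellTiter-Glo luminescence after 48 hours' treatment.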
# KB-V1 cytotox = qHTS assay for MDR1-selective chemotherapeutics: Primary screen using the drug-selected MDR subline cells KB-V1; KB-V1 MDR cells viability, CellTiter-Glo, 72 h; Potency, µM (doses to about 46.1 µM), usual class: cytotoxic; hit rate 3.4% among 400,000; AID 1347076, 2019; further: nearly all actives have a fitted effect of over 60% in size
#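 qHTS viability screen in drug-selected KB-V1 MDR cells: 72 h compound treatment at 37 degrees C, ATP luminescence end point.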
# Active calls of the source: *; i = inactive; u = inconclusive; x = not tested or not shown. The call rests on the fitted dose curve; in most records, active means well fitted curve in the direction sought with a large enough effect; inconclusive means small, poorly fitted or top-dose-only effect, or another doubt; inactive means no such curve, though single readings can be large; an effect the other way counts as inactive or inconclusive. Unless noted, on the % scale 0 is the no-effect control and ±100 the full control effect; potency means the concentration at half of the fitted maximal effect.
SMILES,HT1080 IDH1KD tx,TDP1 cell CPT,KB-3-1 cytotox,DT40 TDP1 no CPT,HT1080-NT tox,KB-V1 cytotox
O=C(CSc1nnc2sc3ccccc3n12)NCc1ccco1,u,u,u,13µM*,u,i
CCCCCCCN1C(N(C)C)=NC[C@@H]1Cc1ccccc1,u,12µM*,i,9.2µM*,u,i
O=C(NCC1COCCO1)c1cc(COc2ccc(F)cc2F)on1 (centres undefined),-1%,-19%,x,-10%,-9%,x
CN(C)c1ccc(C(=S)N2CCN(Cc3ccccc3)CC2)cc1,11%,u,i,u,-4%,u
CCC(=O)NC(c1ccc(C)cc1)c1ccc2cccnc2c1O (centres undefined),u,4.1µM*,u,4.6µM*,-30%,u
Nc1cc(=O)nc(SCC(=O)Nc2ccc(F)cc2)n1-c1cccc(Cl)c1,x,1%,i,-13%,x,i
Cc1cc(C)cc(OCC(=O)NCC(c2ccc(Cl)cc2)N2CCCCC2)c1 (centres undefined),x,21µM*,i,16µM*,x,i
Cc1cccc(N2CCN(C(=O)c3ccc(N4CCCC4=O)cc3)CC2)c1C,-1%,12µM*,u,23µM*,10%,u
O=C(c1ccc([N+](=O)[O-])o1)N1CCOCC1,13%,-6%,i,u,23%,i
Cc1cccc(C)c1NC(=O)CN1CCc2ccccc2C1,1%,10µM*,i,16µM*,-1%,i
Cc1cc(C)cc(OCC(=O)Nc2nc(-c3cccnc3)cs2)c1,7%,15µM*,i,9.2µM*,1%,i
Cc1oc(-c2ccccc2)nc1Cn1cccc1C1=NC(c2ccccc2)CO1 (centres undefined),u,u,16µM*,23µM*,-13%,12µM*
CCS(=O)(=O)c1ccc(O)c(NC(=O)Nc2ccccc2OC)c1,11%,-2%,i,-18%,1%,i
CC1(C)CC(=O)C(C2(O)C(=O)Nc3ccccc32)CO1 (centres undefined),-1%,19%,i,-11%,-3%,i
S=c1nc(-c2ccccc2)oc2c1CCCC2,12%,u,i,26µM*,2%,i
COc1cccc(CN(C)C(=O)CC[C@H]2O[C@@H](n3ccc(=O)[nH]c3=O)[C@H](O)[C@@H]2O)c1,19%,4%,i,2%,19%,i
O=C1C2C3C=CC(C3)C2C(=O)N1c1ccc2c(c1)CCC2 (centres undefined),1%,5%,i,-23%,1%,18µM*
CN(C)CCOC(=O)c1ccc2c(c1)S(=O)(=O)c1ccccc1C2=O,-1%,14%,i,-3%,0%,i
O=C(Cc1cccc2ccccc12)Nc1ccccc1,-1%,23µM*,i,u,-5%,i
O=C(O)c1ccc(Cn2cc(C(F)(F)F)ccc2=O)cc1,3%,5%,i,10%,11%,i
CCOC(=O)NC1(Nc2cccc(Cl)c2)Oc2ccccc2O1,-22%,u,u,23µM*,-9%,u
CNC(=O)c1ccc(-c2sc3nc(N4CCOCC4)c4c(c3c2N)CC(C)(C)OC4)o1,3%,21µM*,i,18µM*,4%,u
CCOC(=O)Cn1c(=O)oc2cc(S(=O)(=O)N3CCN(c4cccc(Cl)c4)CC3)ccc21,x,-12%,i,6%,x,i
Cc1nn(C)c2c1c(-c1ccccc1)cc(=O)n2CC(=O)NC(C)(C)C,x,u,i,u,x,i
COc1ccc(-c2cccc(-c3nc4ccc(Cl)cn4c3NC3CCCCC3)c2)cc1,1%,18µM*,u,21µM*,6%,i
SMILES,HT1080 IDH1KD tx,TDP1 cell CPT,KB-3-1 cytotox,DT40 TDP1 no CPT,HT1080-NT tox,KB-V1 cytotox
O=C(Cc1ccc(Cl)cc1)NCC(c1cccs1)S(=O)(=O)c1ccc(F)cc1 (centres undefined),x,u,i,u,x,i
O=[N+]([O-])c1cccc(/C=N/Nc2nc(NCc3ccccc3)nc(N3CCOCC3)n2)c1O,u,13µM*,i,u,u,i
CCOC(=O)Cn1c(=O)c2c(nc3n2CCN3c2ccc(CC)cc2)n(C)c1=O,x,-1%,x,-19%,x,x
Cc1cccc(C)c1NC(=O)CN1CCC(Cc2ccccc2)CC1,-16%,21µM*,i,13µM*,9%,i
Cc1ccc(-c2nnc(Nc3ccc(C(N)=O)cc3)c3ccccc23)cc1S(N)(=O)=O,x,10%,i,0%,x,u
O=C1CN(C(=O)C2CCCCC2)C(c2ccccc2)c2cc(F)ccc2N1 (centres undefined),x,u,i,u,x,i
COc1cccc(C2=CC(c3cccc(OC)c3OC(F)F)n3nnnc3N2)c1 (centres undefined),-21%,u,i,u,-4%,i
O=S(=O)(Cc1ccccc1)N1CCN(c2ncccn2)CC1,4%,3%,i,-10%,4%,i
O=C(O)c1ccc(NC2=C/C(=N/S(=O)(=O)c3ccccc3)c3ccccc3C2=O)cc1,5.8µM*,2.6µM*,18µM*,3.7µM*,4.1µM*,u
O=[N+]([O-])c1cc(CN2CCOCC2)c2cccnc2c1O,u,u,i,u,-11%,i
Cc1ccc(N2CCN(S(=O)(=O)c3ccc4oc(=O)ccc4c3)CC2)c(C)c1,u,16µM*,i,u,-1%,i
